Results reported in PubChem BioAssay AID1159580 (chemical genetic matrix, 2015).
Where “and” joins values, the source holds several entries; their conditions need not be identical. Identical values can stand only once. About 2,000 (36%) of roughly 5,500 compounds were called active. Inconclusive results (about 18%) are left out. Rule as the data show it: active = normalized growth mostly below about 0.91 (no sharp cut-off); inconclusive = no clear call, values can overlap the other calls; inactive = mostly above about 0.92. The list shows a part of the results.

Assay: chemical genetic growth profiling, strain panel (AID 1159580);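 also: tested at 20 µM; growth read once vehicle control cultures reached saturation at 30 °C; 1 = growth at the plate median or of vehicle wells; lower values mean less growth of the strain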
Conditions: S. cerevisiae deletion strains, growth OD

Measured: normalized growth

O=C1C(O)=C(O)C(=O)C(O)=C1O
inactive: locus YAL013W, strain DEP1, stronger effect = lower value 0.983 | locus YAL021C, strain ccr4, stronger effect = lower value 1 | locus YAL026C, strain drs2, stronger effect = lower value 1.02 | locus YAL030W, strain snc1, stronger effect = lower value 1 | locus YBL061C, strain skt5, stronger effect = lower value 1.03 | locus YBR009C, strain hhf1, stronger effect = lower value 0.992 | locus YBR021W, strain FUR4, stronger effect = lower value 1.01 | locus YBR023C, strain chs3, stronger effect = lower value 1.02 | locus YBR171W, strain sec66, stronger effect = lower value 1.02 | locus YBR229C, strain ROT2, stronger effect = lower value 0.964 | locus YBR231C, strain swc5, stronger effect = lower value 1.02 | locus YBR279W, strain paf1, stronger effect = lower value 1.01 | locus YCL011C, strain gbp2, stronger effect = lower value 0.991 | locus YCL016C, strain dcc1, stronger effect = lower value 1.02 | locus YCL029C, strain bik1, stronger effect = lower value 0.991 | locus YCL061C, strain MRC1, stronger effect = lower value 1.01 | locus YCL069W, strain vba3, stronger effect = lower value 1.03 | locus YCR088W, strain abp1, stronger effect = lower value 1.01 | locus YDL005C, strain med2, stronger effect = lower value 1.01 | locus YDL035C, strain GPR1, stronger effect = lower value 1 | locus YDL040C, strain nat1, stronger effect = lower value 0.997 | locus YDL074C, strain BRE1, stronger effect = lower value 0.968 | locus YDL101C, strain DUN1, stronger effect = lower value 0.965 | locus YDL134C, strain PPH21, stronger effect = lower value 0.983 | locus YDL185W, strain tfp1, stronger effect = lower value 0.959 | locus YDL192W, strain arf1, stronger effect = lower value 0.99 | locus YDR001C, strain nth1, stronger effect = lower value 1 | locus YDR069C, strain doa4, stronger effect = lower value 1.01 | locus YDR101C, strain arx1, stronger effect = lower value 1.01 | locus YDR137W, strain rgp1, stronger effect = lower value 0.984 | locus YDR150W, strain NUM1, stronger effect = lower value 0.968 | locus YDR159W, strain sac3, stronger effect = lower value 0.977 | locus YDR162C, strain NBP2, stronger effect = lower value 0.939 | locus YDR195W, strain ref2 0.999 | locus YDR297W, strain sur2, stronger effect = lower value 1.02 | locus YDR318W, strain mcm21, stronger effect = lower value 1.03 | locus YDR334W, strain swr1, stronger effect = lower value 1.01 | locus YDR335W, strain msn5, stronger effect = lower value 1.01 | locus YDR388W, stronger effect = lower value 0.991 | locus YDR392W, strain spt3, stronger effect = lower value 1.04 | locus YDR502C, strain sam2, stronger effect = lower value 0.996 | locus YEL003W, strain gim4, stronger effect = lower value 1.02 | locus YEL037C, strain rad23, stronger effect = lower value 0.998 | locus YEL061C, strain CIN8 (second series), stronger effect = lower value 1.01 | locus YEL061C, strain CIN8, stronger effect = lower value 0.987 | locus YER015W, strain faa2, stronger effect = lower value 1.01 | locus YER016W, strain bim1, stronger effect = lower value 1.01 | locus YER110C, stronger effect = lower value 0.986 | locus YER111C, strain swi4, stronger effect = lower value 0.991 | locus YER155C, strain BEM2 (second series), stronger effect = lower value 1.01 | locus YER155C, strain BEM2, stronger effect = lower value 1 | locus YER167W, strain BCK2, stronger effect = lower value 1.01 | locus YFR010W, strain ubp6, stronger effect = lower value 1 | locus YGL078C, strain dbp3, stronger effect = lower value 0.977 | locus YGL086W, strain mad1, stronger effect = lower value 1.02 | locus YGL167C, strain pmr1, stronger effect = lower value 1 | locus YGL173C, strain kem1, stronger effect = lower value 1.01 | locus YGL227W, strain vid30, stronger effect = lower value 1.01 | locus YGL240W, strain doc1, stronger effect = lower value 1.02 | locus YGL248W, strain PDE1, stronger effect = lower value 0.974 | locus YGL253W, strain hxk2, stronger effect = lower value 1 | locus YGR078C, strain PAC10, stronger effect = lower value 0.971 | locus YGR135W, strain pre9, stronger effect = lower value 0.968 | locus YGR229C, strain SMI1, stronger effect = lower value 0.969 | locus YGR252W, strain gcn5, stronger effect = lower value 1.04 | locus YHR013C, strain ard1, stronger effect = lower value 1.03 | locus YHR027C, strain rpn1, stronger effect = lower value 1.02 | locus YHR030C, strain SLT2, stronger effect = lower value 1 and 0.988 | locus YHR079C, strain IRE1 (second series), stronger effect = lower value 1 | locus YHR079C, strain IRE1, stronger effect = lower value 0.973 | locus YHR094C, strain hxt1, stronger effect = lower value 0.984 | locus YHR129C, strain ARP1, stronger effect = lower value 0.994 | locus YHR142W, strain chs7, stronger effect = lower value 1.02 | locus YHR200W, strain rpn10, stronger effect = lower value 1 | locus YIL066C, strain RNR3, stronger effect = lower value 0.977 | locus YIL073C, strain SPO22, stronger effect = lower value 1.07 | locus YIL125W, strain kgd1, stronger effect = lower value 0.967 | locus YIR030C, strain dcg1, stronger effect = lower value 0.993 | locus YJL092W, strain hpr5, stronger effect = lower value 1.01 | locus YJL095W, strain BCK1 (second series), stronger effect = lower value 1.02 | locus YJL095W, strain BCK1, stronger effect = lower value 0.991 and 0.993 | locus YJL115W, strain asf1, stronger effect = lower value 1 | locus YJL129C, strain trk1, stronger effect = lower value 1.03 | locus YJL134W, strain LCB3, stronger effect = lower value 0.995 | locus YJL154C, strain vps35, stronger effect = lower value 1.02 | locus YJL164C, strain tpk1, stronger effect = lower value 1 | locus YJL166W, strain qcr8, stronger effect = lower value 1.01 | locus YJL168C, strain set2, stronger effect = lower value 0.996 | locus YJL187C, strain SWE1 (second series), stronger effect = lower value 0.961 | locus YJL187C, strain SWE1, stronger effect = lower value 1.01 | locus YJR043C, strain POL32, stronger effect = lower value 1.03 | locus YJR066W, strain TOR1, stronger effect = lower value 0.941
